Screening data (PubChem BioAssay)
In the library only some 9.4% were active in any assay of this set; here they are far more common.
ELG1 DNA repair: ELG1-dependent DNA repair inhibition; 330,000 tested, 2.3% active; Potency, µM (doses to about 46.1 µM), without a hit: at the highest dose activity change, negative = inhibition, most hits filed as inhibitors; AID 504467; HEK293T ELG1-luciferase reporter, luminescence, 16 h; DNA damage induced by 5-fluorouridine; note: % is set by controls: 0 for no effect and ±100 for the full control effect; nearly all actives have a fitted effect of over 55% in size
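Quantitative HTS, concentration-response format. 2,000 cells/well co-treated with 5-fluorouridine and compound, 16 hr in 5% CO2 at 37 °C; ONE-Glo luminescence read after 30 min.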
SMN2 splice up: SMN2 splice variant enhancement. HEK293 SMN2-luciferase splicing reporter, luminescence, 30-36 h. Potency, µM (doses to about 46.1 µM), inactives show at the highest dose activity change, positive = activation, hits mostly activators. 210,000 tested, 2.8% active. AID 1458; note: % of control where 0% means no effect; nearly all actives have a fitted effect of over 55% in size
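qHTS luciferase splicing reporter: luminescence rises when SMN2 exon 7 is included in transfected HEK293 cells. Compound exposure lasted 30-36 h at 37C, with 4.5 mM final sodium butyrate as control, followed by a ONE-Glo read.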
ELG1 genotoxic: genotoxicity induction in ELG1-luciferase HEK293T cells | Potency, µM (highest dose often 46 µM), for the others: at the top dose activity change, positive = activation, most hits filed as activators | HEK293T ELG1-luciferase reporter, luminescence, 16 h | 330,000 tested, 1.3% active; note: % of control where 0% means no effect; nearly all actives have a fitted effect of over 60% in size
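Step 1: seed 2,000 HEK293T ELG1-luciferase cells per well. Step 2: add compound or DMSO, incubate 16 hr at 37 °C. Step 3: ONE-Glo, 30 min at room temperature, read luminescence.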
Rab9 promoter act: activators of Rab9 promoter. 320,000 tested, 2.8% active. AID 485297. Potency, µM (top dose mostly 9.22 µM), for the others: top-dose activation, negative = inhibition, most hits filed as activators. Huh7 Rab9 promoter-luciferase reporter, luminescence, 24 h; note: % of control where 0% means no effect; nearly all actives have a fitted effect of over 60% in size
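Quantitative HTS format; Huh7 Rab9-luciferase reporter cells (1500/well) receive compound 2 h post-plating, incubate 24 h at 37 °C, then get luciferase reagent for 10 min before luminescence reading.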
FLuc modulator: counter-screen for miR-21 project: firefly luciferase inhibitors or activators; purified FLuc, Km substrates, luminescence inhibition; 360,000 tested, 6.9% active; Potency, µM (top dose mostly 57.5 µM), for the others: at the highest dose activity change, negative = inhibition, actives largely listed as inhibitors; AID 588342; P08659;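 note: plate controls were vehicle for no effect and reference inhibitor for full effect; nearly all actives have a fitted effect of over 55% in size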
Target sequence (P08659 whole entry, looked up): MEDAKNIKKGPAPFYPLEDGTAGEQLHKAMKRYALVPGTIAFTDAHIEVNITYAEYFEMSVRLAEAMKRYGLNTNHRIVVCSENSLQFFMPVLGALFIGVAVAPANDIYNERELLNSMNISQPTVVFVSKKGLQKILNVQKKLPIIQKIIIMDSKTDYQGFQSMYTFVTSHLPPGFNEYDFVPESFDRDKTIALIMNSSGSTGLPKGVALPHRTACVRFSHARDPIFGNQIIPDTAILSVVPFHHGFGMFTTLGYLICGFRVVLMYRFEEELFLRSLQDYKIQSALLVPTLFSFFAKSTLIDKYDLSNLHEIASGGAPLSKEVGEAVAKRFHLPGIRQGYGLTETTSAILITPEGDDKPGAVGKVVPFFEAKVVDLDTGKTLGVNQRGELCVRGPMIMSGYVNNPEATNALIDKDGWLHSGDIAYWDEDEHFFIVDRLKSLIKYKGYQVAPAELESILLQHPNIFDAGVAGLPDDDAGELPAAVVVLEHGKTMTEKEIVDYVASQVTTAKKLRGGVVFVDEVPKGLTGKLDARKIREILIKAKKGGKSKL
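Biochemical qHTS of compounds, final roughly 60 µM downward over six points, against 10 nM purified firefly luciferase using Km concentrations of substrates (10 uM D-luciferin, 10 uM ATP) in Tris acetate pH 7.5 buffer; luminescence output.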
NPC1 promoter act: NPC1 promoter activation; Huh7 NPC1 promoter luciferase reporter, 24 h; Potency, µM (top dose mostly 9.22 µM), for inactives: at the highest dose activation, most hits filed as activators; 320,000 tested, 2.4% active; note: % of control where 0% means no effect; nearly all actives have a fitted effect of over 60% in size
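Huh7 cells stably carrying NPC1 promoter–luciferase, plated in Opti-MEM with 10% FBS for 2 h, were exposed to compound in DMSO for 24 h at 37 °C; luciferase reagent was added for 10 min and luminescence read.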
* = called active by the depositor; ? = inconclusive; / = no result shown; [ ] = remark or other dose. Calls come from the whole dose curve; as a rule, active = well fitted curve in the direction sought with a large enough effect; inconclusive = small, poorly fitted or top-dose-only effect, or another doubt; inactive = no such curve, though single readings can be large; an effect the other way counts as inactive or inconclusive. Potency is the fitted concentration of half-maximal effect.

SMILES	ELG1 DNA repair	SMN2 splice up	ELG1 genotoxic	Rab9 promoter act	FLuc modulator	NPC1 promoter act
O=C(Cn1nnc(-c2ccc(NC(=O)c3ccccc3F)cc2)n1)NCc1ccc(F)cc1	28.3%	/	12.0%	22.8%	-3.7%	18.6%
COc1ccc(OC(=O)c2cn(-c3cccc(OC)c3)c(=O)c3ccccc23)cc1	/	/	/	/	-0.7%	/
CCOC(=O)Cc1ccc(NC(=O)c2ccc(C(C)(C)C)cc2)cc1	18.4µM*	-106.7%	-16.1%	-21.1%	1.07µM*	-17.5%
Cc1ccc(C(=O)COC(=O)c2cc(=O)[nH]c3ccccc23)cc1C	?	21.3%	20.6µM*	?	1.07µM*	2.2%
COc1ccc(S(=O)(=O)Nc2cc(-c3cn4ccc(C)cc4n3)ccc2C)cc1OC	/	18.8%	/	/	15.1µM*	/
CN(C)S(=O)(=O)c1cccc(COC(=O)c2ccc(Cl)cc2O)c1	-7.4%	/	-3.2%	-10.9%	3.6%	-0.4%
Nc1ccc(C(=O)N/N=C\c2ccc(OC(=O)c3ccccc3Cl)cc2)cc1	?	/	4.5%	2.4%	?	-2.9%
COc1cccc(N2CCN(C(=O)c3ccc(CS(=O)c4cccc(Cl)c4)o3)CC2)c1 (stereo not drawn)	/	/	/	/	-3.1%	/
N/C(=N\N=C\c1ccc([N+](=O)[O-])cc1)c1nonc1N	?	/	5.17µM*	1.41µM*	?	1.58µM*
Cc1cc(C)nc(N/N=C/c2ccc(N3CCOCC3)cc2)n1	-0.5%	20.5%	-10.1%	-17.9%	1.0%	-6.8%
C[C@]12c3[nH]c4ccc(Cl)cc4c3CCN1C(=O)[C@@H](CC(=O)NCc1cccc(C(F)(F)F)c1)C[C@@H]2C(=O)N1CCCCC1	23.1µM*	/	-8.1%	/	/	/
CCOC(=O)c1sc(NC(=O)c2cc3nc(-c4ccccc4)cc(C(F)(F)F)n3n2)c(C(=O)OCC)c1C	/	-3.2%	/	/	1.8%	/
c1ccc(Cn2ccnc2-c2ccco2)cc1	?	14.7%	?	9.7%	21.3µM*	13.9%
C[C@@H]1CCCN(CP(=O)(c2ccccc2)c2ccccc2)C1	/	-13.8%[9.22 µM]	/	/	/	/
COc1ccccc1C1c2c(-c3ccc(Cl)cc3)n[nH]c2C(=O)N1c1ccc(C)cc1 (stereo not drawn)	/	-21.4%	/	/	0.5%	/
CCOC(=O)c1cccnc1SCC(=O)Nc1ccc(C)cc1C	/	/	/	/	-9.2%	/
S=C(NCc1cccnc1)Nc1cccc2ccccc12	3.1%	6.8%	-0.7%	0.8%	-1.8%	-0.1%
CC(=O)c1cccc(NC(=O)CC2S/C(=N/N=C/c3ccccc3)NC2=O)c1 (stereo not drawn)	3.8%	-6.8%	4.7%	-2.9%	-2.0%	-0.9%
Cn1c(=O)c2c(SCC(=O)Nc3ccccc3C(F)(F)F)nc(C3CCCC3)nc2n(C)c1=O	/	/	/	/	2.9%	/
Cc1c2cnn(-c3ccccc3)c(=O)c2c(C)n1CCCC(=O)Nc1ccc(F)cc1F	/	-12.4%	/	/	-9.0%	/
Cc1cc[n+](C2=C([O-])c3ccccc3C(=O)/C2=N\S(=O)(=O)c2cccs2)cc1C	23.1µM*	-82.1%	-14.8%	-17.5%	-14.9%	-12.3%
N=c1oc2ccc(Br)cc2cc1C(=O)NCc1ccccc1	3.0%	/	13.9%	6.0%	-0.8%	-5.9%
O=C(NCCCO)c1ccc2nc(-c3ccco3)c(-c3ccco3)nc2c1	-3.3%	-16.9%	-5.7%	1.6%	19µM*	-0.4%
COc1ccc(OC)c(S(=O)(=O)N/N=C\c2ccc3c(c2)OCO3)c1	?	/	?	21.4%	9.53µM*	25.6%
CC(=O)c1c(C)[nH]c(C(=O)OCc2ccc(Br)cc2)c1C	18.3µM*	-74.2%	?	2.1%	?	2.8%
SMILES	ELG1 DNA repair	SMN2 splice up	ELG1 genotoxic	Rab9 promoter act	FLuc modulator	NPC1 promoter act
O=C(O)c1ccccc1CSc1nnc2c(n1)[nH]c1ccccc12	8.1%	/	-0.3%	-3.5%	21.3µM*	14.6%
COc1ccc(-c2cc3nc(-c4ccccc4)cc(N4CCC5(CC4)OCCO5)n3n2)cc1	20.6µM*	6.1%	-9.4%	-6.5%	-0.4%	-1.0%
CC(C)(C)c1ccc(C(=O)Nc2ccc(NC(=O)C(=O)O)cc2)o1	-6.0%	5.8%	-1.7%	-3.5%	9.53µM*	0.7%
COc1ccc2c(c1OC)C(=O)N1c3ccccc3C(=O)OC21 (stereo not drawn)	/	-5.8%	/	/	/	/
COc1ccc(N(C(=O)CCl)C(C(=O)NC2CCCCC2)c2cccnc2)cc1 (stereo not drawn)	20.6µM*	-13.2%[1.84 µM]	-16.3%	-38.3%	4.0%	-37.3%
O=C(O)c1ccc(/C=N/O)cc1	4.5%	/	0.7%	-0.6%	0.3%	-4.5%
COC(=O)N/N=C/c1cc(C)n(-c2ccccc2)c1C	?	-0.6%[1.84 µM]	?	?	8.49µM*	24.9%
CCOc1ccccc1NS(=O)(=O)c1c(C)noc1C	?	28.5%	23.1µM*	2.2%	-3.4%	2.6%
CCN(C(=O)c1cccn(Cc2ccccc2C)c1=O)c1ccccc1	/	/	/	/	4.5%	/
O=C(O)c1ccc2oc(SCC(=O)N3CCCCC3)nc2c1	?	12.6µM*	?	2.51µM*	16.9µM*	3.55µM*
Cc1nc2ccc(-c3nc4ccc(N)cc4[nH]3)cc2[nH]1	?	/	-2.9%	?	4.78µM*	?
Cc1cc(C)n(-c2nc3c(c(=O)[nH]c(=O)n3C)n2Cc2ccccc2)n1	?	-6.2%	3.4%	3.6%	-0.7%	-0.3%
CCCCCc1ccc(OCCCC[n+]2ccccc2)c(CCCCC)c1	13µM*	-66.1%	-15.5%	-21.6%	0.3%	-34.8%
O=C(N/N=C/c1ccc([N+](=O)[O-])cc1)c1cc(C2CC2)[nH]n1	7.2%	/	8.1%	-3.5%	6.9%	2.0%
CCN(Cc1ccccc1)c1ncnc2c1cnn2-c1ccc(F)cc1	/	/	/	/	7.57µM*	/
